The values that follow come from PubChem BioAssay (NCI).

Experiment [1] is described as follows: NCI Yeast Anticancer Drug Screen. Data for the rad50 strain (AID 155).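 Also: 0% = growth of vehicle-only cultures of the same strain.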 The settings on record: S. cerevisiae rad50 strain growth inhibition; at 50.0 µM; active compounds read high. The method in brief:
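Cells are treated with compound, grown, and their growth is then scored against vehicle-only cultures of the same repair-deficient yeast strain.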

A short description of experiment [2]: NCI Yeast Anticancer Drug Screen. Data for the mec2-1 strain (AID 157). The settings on record: S. cerevisiae mec2-1 strain, at 50.0 µM, active compounds read high. The essentials: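 Cells of the genetically defined mec2-1 yeast strain are incubated with test compound. Inhibition of growth is calculated against vehicle-treated controls.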
A short description of experiment [3]: NCI Yeast Anticancer Drug Screen. Data for the sgs1 mgt1 strain (AID 161).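 Also: 0% = growth of cultures given vehicle only.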 To be noted: S. cerevisiae sgs1 mgt1 strain, at 50.0 µM, active compounds read high. The method in brief: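 Genetically altered yeast, compound exposure, growth inhibition relative to vehicle.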
Experiment [4] can be described thus: NCI Yeast Anticancer Drug Screen. Data for the cln2 rad14 strain (AID 165).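 Also: 0% = growth equal to vehicle treated cultures.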 The settings on record: S. cerevisiae cln2 rad14 strain, at 50.0 µM, active compounds read high. The essentials: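 The screen exposed genetically defined yeast (cln2 rad14) to test compounds and scored growth inhibition relative to vehicle-treated controls.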
Experiment [5] in a line: NCI Yeast Anticancer Drug Screen. Data for the bub3 strain (AID 167). To be noted: S. cerevisiae bub3 mutant strain, at 50.0 µM, active compounds read high. The essentials: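 Part of a panel of yeast mutants defective in DNA damage repair or cell cycle regulation. Each strain is grown with compound, and inhibition is calculated relative to solvent-treated cultures.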
Experiment [6] can be described thus: NCI Yeast Anticancer Drug Screen. Data for the mlh1 rad18 strain (AID 175). The settings on record: S. cerevisiae mlh1 rad18 strain growth inhibition; at 50.0 µM; active compounds read high. The essentials:
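Compound-treated yeast growth, normalised to vehicle controls. Strain bears defined DNA repair mutations.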

About 79,000 compounds went through this panel and 15% of them were active in at least one assay; those are over-represented in the sample as a whole. A number with no mark means an inactive call. The source made the active and inactive calls. Rule as the data show it: active = growth inhibition above about 70%; inactive = the rest.

For the molecule `CCCCNc1nc2c(=O)n(C)c(=O)n(C)c2s1`, the growth inhibition in experiment [1] is -6.3%; in experiment [2] it was -0.6%; in experiment [3], -3.1%; in experiment [4], -17.4%; in experiment [5] it was -5.9%; in experiment [6] it was 9.75%.

For `COC(=O)[C@]12CCC(C)[C@H](C)[C@H]1C1=CCC3[C@@]4(C)CC[C@H](OC(C)=O)C(C)(C)C4CC[C@@]3(C)C1(C)C(O)C2` (stereo not given in full), the growth inhibition in experiment [1] is 23.1%; in experiment [2], -22.5%; in experiment [3], -8.45%; in experiment [4] it was 8.5%; in experiment [5], -0.4%; in experiment [6], 21.9%.

Regarding `COc1cc(C2c3cc4c(cc3[C@@H](Nc3ccc(C#N)cc3)C3COC(=O)[C@H]23)OCO4)cc(OC)c1O` (stereo not given in full), the growth inhibition was 87.5% (active) in experiment [1]; 89.7% (active) in experiment [2]; 89.5% (active) in experiment [3]; 85.5% (active) in experiment [4]; 89% (active) in experiment [5]; 88.3% (active) in experiment [6].

Turning to `COC(=O)NN=C1C(C)(C)C(=NNC(=O)OC)C1(C)C`, the growth inhibition in experiment [1] was 2.25%; in experiment [2], -15.5%; in experiment [3], -8.6%; in experiment [4], 27.1%; in experiment [5], -17.6%; in experiment [6] it was -5.4%.

Regarding `O=C1/C(=C/c2cccc3ccccc23)CCc2ccc([N+](=O)[O-])cc21`, the growth inhibition is -34.5% in experiment [1]; -23.6% in experiment [2]; -49.9% in experiment [3]; -23.9% in experiment [4]; 20.1% in experiment [5]; -15.6% in experiment [6].

On to `Cc1ccc2ccccc2c1CC(=O)O`, for which the growth inhibition is 28.8% in experiment [1]; 36.6% in experiment [2]; 31.5% in experiment [3]; 31.7% in experiment [4]; 38.8% in experiment [5]; 39.2% in experiment [6].

As to `CCOc1ccccc1NC(=O)c1c(Br)c(Br)c(Br)c(Br)c1C(=O)O`, the growth inhibition in experiment [1] is 5.6%; in experiment [2] it was -16.8%; in experiment [3], -1.8%; in experiment [4], -4.15%; in experiment [5], 6.05%; in experiment [6] it was -17.6%.

Turning to `O=C1NC(=O)C(Cc2ccco2)N1` (stereo not given), the growth inhibition is 10.8% in experiment [1]; 6.7% in experiment [2]; -7.85% in experiment [3]; -20.6% in experiment [4]; -35.5% in experiment [5]; -5.2% in experiment [6].

With `CC(C#N)NC(=O)NC(C)C(N)=O` (stereo not given), the growth inhibition in experiment [1] is 3.85%; in experiment [2], 6.3%; in experiment [3] it was -5%; in experiment [4] it was -48.3%; in experiment [5] it was 8.2%; in experiment [6] it was -27.7%.

Turning to `O=C(CC1(O)CCCCC1)Nc1ccccc1`, the growth inhibition in experiment [1] was 1.9%; in experiment [2], -8.45%; in experiment [3] it was -8.4%; in experiment [4], -54.6%; in experiment [5], 4.6%; in experiment [6] it was -13.1%.

As for `COc1ccc(Cc2cc3c(cc2OCC(=O)Nc2ccccn2)OCO3)cc1`, the growth inhibition was 22.2% in experiment [1]; -1.95% in experiment [2]; 6.25% in experiment [3]; 19.3% in experiment [4]; -3% in experiment [5]; 8.1% in experiment [6].

Take `CCOC(=O)C(C)(OCC)OCC`: the growth inhibition was -13.4% in experiment [1]; -13.2% in experiment [2]; -17.2% in experiment [3]; -8.55% in experiment [4]; -0.3% in experiment [5]; 11.9% in experiment [6].

As for `CCOC(=O)C(C(=O)OCC)C(C(=O)OCC)C(=O)OCC`, the growth inhibition in experiment [1] was -22.7%; in experiment [2], 4.45%; in experiment [3], -6.2%; in experiment [4] it was -9.65%; in experiment [5] it was -14.5%; in experiment [6], -9.05%.

`C=CCN(CC=C)C(=O)C(=C)C`: the growth inhibition in experiment [1] was 3.3%; in experiment [2], -0.05%; in experiment [3], -5.5%; in experiment [4] it was 2.6%; in experiment [5], 3.7%; in experiment [6] it was -4.1%.

Consider `CCCCC(CC)COC(=O)CCl` (stereo not given), for which the growth inhibition is 21.1% in experiment [1]; 10.7% in experiment [2]; 8.3% in experiment [3]; -14.8% in experiment [4]; -1.6% in experiment [5]; 21.8% in experiment [6].

Regarding `CC(=O)OCC(OC(C)=O)C(OC(C)=O)c1cnn(-c2ccccc2)n1` (stereo not given), the growth inhibition in experiment [1] was 12.6%; in experiment [2], -1.5%; in experiment [3] it was 2.5%; in experiment [4], 17.7%; in experiment [5], 24.6%; in experiment [6] it was 22%.

As for `COc1c(C(=O)/C(=N/Nc2cccc(Cl)c2)C(C)=O)c(O)c(OC)c2occc12`, the growth inhibition is -5.15% in experiment [1]; -8% in experiment [2]; -6.6% in experiment [3]; -8.5% in experiment [4]; 8.2% in experiment [5]; 7.65% in experiment [6].

For `OC1COC(O)(CN2CCOCC2)C(O)C1O` (stereo not given), the growth inhibition is 14.2% in experiment [1]; 5.95% in experiment [2]; 10.6% in experiment [3]; 4.75% in experiment [4]; 18.1% in experiment [5]; 7.6% in experiment [6].

In the case of `CCOC(=O)C(Cc1cn(C(C)=O)c2ccccc12)P(=O)(OCC)OCC` (stereo not given), the growth inhibition in experiment [1] is -12.7%; in experiment [2], -21.6%; in experiment [3], -15.2%; in experiment [4], -1.15%; in experiment [5], 1.05%; in experiment [6] it was -27%.

For the molecule `Nc1nc(Nc2ccccc2)c2ncn(C3OC(CO)C(O)C3O)c2n1` (stereo not given), the growth inhibition in experiment [1] was 12.7%; in experiment [2], 1.25%; in experiment [3] it was 0.25%; in experiment [4], -1.35%; in experiment [5], 3.6%; in experiment [6], -12.3%.
